The record followed here is PubChem BioAssay AID463173 (ICCB-Longwood Screening Facility, Harvard Medical School, 2010).

The structures appear in SMILES notation. The whole screen tested about 52,000 compounds, of which about 1,700 (3.3%) were called active. What follows is part of a selection rich in actives, with near analogues and random picks from the rest. Unmarked numbers belong to inactive results. No stated cut-off is given here; in the data, active means survival mostly below about 52% (no sharp cut-off); inactive means mostly above about 56%.

The test concerns Wild type. The test can be described thus: growth inhibition of S. aureus wild type versus tarO mutant, primary screen, teichoic acid synthesis inhibitors, RN4220, OD600 (AID 463173). To be noted: S. aureus RN4220 wild type/DeltatarO growth, OD600, 18 h, hits give low values, screened at 18.75 µg/mL (by protocol).
As to `Cc1ccc(NC(=O)N2CC3CCCN3c3ccccc32)c(C)c1` (stereo not drawn), the survival was 117%. Next, `COC(=O)c1cc(S(=O)(=O)NCC2CCN(Cc3cccc(F)c3)CC2)c[nH]1`: 90%; `COc1cccc(OCc2nc3ccccc3n2CCOc2ccccc2)c1`: 74%; `CCCCNC(=O)CN1CCN(c2ccc(NC(=O)c3ccc(OC)cc3)cc2C(=O)O)CC1`: 80%. In the case of `CCCCSCCCNC(=O)c1cc(-c2cccnc2)nc2ccc(S(=O)(=O)N3CCC(C)CC3)cc12`, the survival is 89%. For `COc1ccc(OC)c(-c2cc(C(=O)Nc3ccc(C)c(C)c3)no2)c1`, the survival was -9% (active). Next, `Cc1ccc(-c2noc(CNC(=O)COc3cc(C)c(Br)c(C)c3)n2)cc1`: 89%. As for `COC(=O)c1ccc([C@@H]2Nc3c(OC)ccc(C)c3[C@@H]3C=CC[C@@H]32)cc1`, the survival is 77%. Next, `CC1=C(C(=O)Nc2ccccc2)C(c2ccccc2Cl)n2ncc(C(=O)Nc3cccc(C)c3)c2N1` (stereo not drawn): 72%. The value for `CCN(C(=O)CCc1nc(-c2ccc(C)cc2)no1)c1cc(C)ccc1C` was 0% (active). Next, `Cc1ccc(S(=O)(=O)C(CNC(=O)c2ccc(F)c(F)c2)c2ccco2)cc1` (stereo not drawn): -6% (active); `COC(=O)C1=C(C)Nc2nc3ccccc3n2C1c1ccccc1` (stereo not drawn): 91%; `CCc1ccc(C2C(C(=O)Nc3ccccc3C)=C(C)Nc3nc(SCc4cccc(OC)c4)nn32)cc1` (stereo not drawn): 146%. As to `COC(=O)C1=NN(C(=O)c2cccc(OC)c2)C(C)(O)C1` (stereo not drawn), the survival was 123%. Next, `CCCCOc1ccccc1Cn1c(=O)sc2ccccc21`: -4% (active). The value for `COc1ccc(CNC(=O)CCn2nc(C)c3c(C)n(-c4ccccc4)nc3c2=O)cc1OC` was -2% (active); that for `CCOC(=O)c1c(Nc2cccc(C(=O)OC)c2)nnc(-c2ccccc2)c1-c1ccccc1` was 19%. Take `CCCNC(=O)Cn1nc(-c2ccc(F)cc2)c2cnc3ccc(F)cc3c21`: the survival is 82%. In the case of `Cc1cc(-n2c(C)nc3ccccc3c2=O)ccc1NC(=O)c1ccccc1[N+](=O)[O-]`, the survival was 88%. Next, `CCOc1cc(C(=O)N2CCC(c3ccncc3)CC2)cc(OCC)c1OCC`: -1% (active); `Cc1ccc(N(C)C(=O)C2CCCN(c3ncnc4c3nc3n4CCCCC3)C2)cc1C` (stereo not drawn): 127%.

On to `O=S(=O)(c1ccccc1)c1nc(-c2ccc(F)cc2)oc1N1CCCCCC1`, for which the survival is 19%. Next, `CCOC(=O)c1cnc2ccc(OCC)cc2c1NCCN(C)C`: 103%. With `CSc1cccc(-n2nnc(-c3nsc(NC(=O)c4cccs4)n3)c2C)c1`, the survival was 80%.

For the molecule `CCOC(=O)c1c(S(=O)(=O)N2CCCC(C(=O)Nc3ncccc3C)C2)c(C)n(C)c1C` (stereo not drawn), the survival is 71%. Turning to `O=C(Nc1ccc(Br)cc1)Nc1nc2c(s1)CCCCCC2`, the survival was 82%. Next, `CNC(=O)C1CCC(Cn2c(=O)c3sccc3n(CC(=O)NCc3ccccc3)c2=O)CC1` (stereo not drawn): 0% (active). Next, `Cc1cn2c(=O)cc(COC(=O)c3ccc(NC(=O)C(C)Oc4ccccc4)cc3)nc2s1` (stereo not drawn): 0% (active). The value for `COc1ccc(NC(=O)C2CCN(C(=O)c3sc4nc[nH]c(=O)c4c3C)CC2)c(OC)c1` was 81%. Take `CCn1c(CN2CCCCC2)nc2cc(NC(=O)COc3ccccc3C(C)(C)C)ccc21`: the survival is 122%.

For the molecule `O=C(c1ccc2c(Cl)c3c(nc2c1)CCCC3)N1CCN(c2ccccc2)CC1`, the survival was 0% (active). With `O=C(Cn1c(=O)nc(-c2ccccc2)c2cc(Cl)ccc21)NCCc1ccccc1`, the survival is 69%. In the case of `Cc1nnc(SCc2cc(=O)n3c(C)cccc3n2)s1`, the survival was 81%. Consider `O=C(NCc1ccccc1)c1ccc2c(c1)N(Cc1cccc(Cl)c1)C(=O)c1ccccc1S2(=O)=O`, for which the survival was 74%. Consider `CC(C)c1ccc(C2=CC(c3cccc(Cl)c3)n3c(nc4ccccc43)N2)cc1` (stereo not drawn), for which the survival is 60%.

Consider `COc1ccc(CCNC(=O)C(=O)NCC(c2ccc3c(c2)OCO3)N2CCOCC2)cc1OC` (stereo not drawn), for which the survival was 73%. The value for `Oc1ccc(NCc2ccc(OCc3ccccc3Cl)cc2)cc1` was -4% (active); that for `CCCCOc1ccc(C2=NC(c3ccncc3)=Nc3ccc(OCC)cc3N2)cc1` was 90%; that for `Cc1cc(-n2c(C)nc3ccccc3c2=O)ccc1NC(=O)C(F)(F)F` was 69%. The value for `O=c1[nH]c2ccccc2c(O)c1-c1nc2ccccc2c(=O)[nH]1` was 109%; that for `O=C1CC(c2ccc(Br)cc2)c2c(ccc3ccccc23)N1` (stereo not drawn) was 39%. Next, `CCOC(=O)c1c(NC(C)=O)sc2c1CCC2`: 104%. On to `O=C(Nc1ccccc1C(=O)OCc1cc(=O)n2c3c(sc2n1)CCCC3)c1ccccc1`, for which the survival was 94%. For `Cc1c(-c2cccc(NC(=O)Nc3ccccc3)c2)nc2ncccn12`, the survival is 64%. The value for `CCOC(=O)c1cccc(NC(=O)CCn2nc(C)c3c(C)n(-c4ccccc4)nc3c2=O)c1` was 73%. Next, `Cc1nc2c(-c3ccccc3)c(C)[nH]n2c(=O)c1Cc1ccc(Br)cc1`: -5% (active); `COc1cc(C(=O)Nc2nonc2-c2ccc(Cl)cc2)cc(OC)c1OC`: 94%; `Cc1ccc(CN2CCC(CNC(=O)Nc3ccccc3F)CC2)cc1`: 118%. Take `O=C(NCC1(c2ccccc2)CCCC1)C(=O)Nc1cccc(Br)c1`: the survival is 96%. The value for `c1coc(-c2nc3ccccn3c2Nc2ccc3c(c2)OCCO3)c1` was 70%; that for `CCCSc1nc2sc3c(c2c(=O)n1-c1ccc(C)c(Cl)c1)CCN(C(C)=O)C3` was 87%; that for `CCOC(=O)C1CCN(c2cc(C)nc3c(-c4ccccc4OC)c(C)nn23)CC1` was 82%. The value for `COCCn1c(C)nnc1SCC1CCCO1` (stereo not drawn) was 127%; that for `COc1ccc(N(C)C(=O)c2cc3c(s2)-c2ccccc2OC3)cc1` was 13% (active); that for `COc1ccc(-c2nc(C)c(CCNC(=O)c3cc(OC)c(OC)c(OC)c3)s2)cc1OC` was 57%. Turning to `Cc1cccc(C(=O)N2CCc3cc(CNC(=O)c4ccnn4C)ccc32)c1`, the survival is 90%.

Consider `N#Cc1nc(COc2cccc(Cl)c2)oc1NCCc1ccccc1`, for which the survival is 19%.

As for `CCOC(=O)c1ccc(NC(=O)Cn2cc(C(=O)c3ccc(CC)cc3)c(=O)c3ccc(C)nc32)cc1`, the survival is 143%. For the molecule `CC(C)c1ccc(OCC(=O)Nc2cc(-c3nc4ncccc4o3)ccc2Cl)cc1`, the survival was 128%. The value for `CC1CCCCN1c1c(S(=O)(=O)c2ccc(Cl)cc2)cnc2ccccc12` (stereo not drawn) was 3% (active); that for `CCCCn1c(NCc2cc(Br)ccc2O)nc2ccccc21` was 69%. Turning to `COCCNC(=O)CCN1C(=O)c2cccnc2Oc2ccc(C)cc21`, the survival is 70%.

As to `O=C(Cc1ccccc1)Nc1cccnc1`, the survival is 116%. The value for `Cc1ccc(C)c(Cn2c(=O)n(CCCCC(=O)NCc3ccc4c(c3)OCO4)c(=O)c3ccccc32)c1` was 110%; that for `CCc1nn(CC(=O)NC2CC2)c(=O)c2cc3ccccc3n12` was 121%. Next, `CC(C)CCNC(=O)c1cc2cc(S(=O)(=O)N3CCCCC3)ccc2n1C`: 74%; `O=C(Nc1ccc(OC(F)(F)F)cc1)c1cc(-c2ccc(Cl)cc2)on1`: 105%. The value for `CCOC(=O)c1c(NC(=O)c2cc3nc(-c4ccccc4)cc(C(F)(F)F)n3n2)sc2c1CCC(C)C2` (stereo not drawn) was 65%.

Take `CCOc1ccc2[nH]c(=O)c(-c3nc4cccc(C)n4c3NCc3ccco3)cc2c1`: the survival is 108%. Regarding `CCCC(=O)Nc1cccc(-c2cn3c(C)csc3n2)c1`, the survival is -6% (active). `CC1=CC(C)(C)N(CC(=O)c2ccccc2)c2ccc(C)cc21`: the survival is 109%. Next, `CCSc1nc2ccccc2c(OCc2ccccc2Cl)c1C(=O)OC`: 75%. The value for `COc1cccc(NC(=O)N(Cc2nc3ccccc3c(=O)[nH]2)C2CCCCC2)c1` was 122%.

Turning to `CCCOCc1cc(CN2CCN(c3ccccc3OC)CC2)c(O)c2ncccc12`, the survival was 99%. With `COc1ccc(C2=C(C)C(=NCc3ccc(OC(C)C)cc3)NS2(=O)=O)cc1`, the survival is 86%.

For the molecule `Clc1cccc(CSc2nnc(C3CCNCC3)o2)c1`, the survival was 109%.

`COc1cccc(CC(=O)NCc2ccc3c(c2)CCN3C(C)=O)c1`: the survival is 71%. The value for `CCC1CCCCN1C(=O)Cn1c(=O)cc(C(F)(F)F)c2c(C)nn(C)c21` (stereo not drawn) was 68%; that for `COc1ccc(C)cc1S(=O)(=O)Nc1cccc(-c2ccc(N3CCC(C)CC3)nn2)c1` was -4% (active). The value for `Cc1ccc(C(NC(=O)Cc2cccs2)C(=O)Nc2ccc(C(C)C)cc2)cc1` (stereo not drawn) was 82%. Next, `CCc1ccc(NC(=O)c2oc3c(c2C)-c2[nH]ncc2CC3)cc1`: 59%; `CC(=O)Nc1ccc(NC(=O)CSc2nc3ccccc3nc2N2CCC(C)CC2)cc1`: 80%. On to `CCOC(=O)c1nc(N2CCN(c3ccc(F)cc3)CC2)c2c(C)noc2n1`, for which the survival was 14% (active). As for `Cc1cccc(N2CCN(c3ccc4cc(S(=O)(=O)N5CCC(C)CC5)ccc4n3)CC2C)c1` (stereo not drawn), the survival is 129%. On to `CCOC(=O)c1ccc(CN(Cc2ccc(OC)cc2)S(=O)(=O)c2cccc(C(F)(F)F)c2)cc1`, for which the survival was 73%. Next, `Cc1ccc(NC(=O)CN2C(=O)C(c3ccccc3)=NC23CCCCC3)cc1C`: 89%.

As for `Cc1cccc(-c2noc(CN(C(=O)COc3ccc(C(C)C)cc3)C(C)C)n2)c1`, the survival is 3% (active).

In the case of `Cc1ccc(Cc2nc3ccccc3nc2SCC(=O)N2CCC(C)CC2)cc1`, the survival was 77%.
